Experiments:
Conditions in all cases: Compound Concentration (nM):1000
BIKE = system: T1, BIKE
T1 construct: gene BMP2K

BLK = system: BLK
BMPR1A = system: BMPR1A
BMPR1B = system: BMPR1B
BMPR2 = system: BMPR2
BMX = system: BMX
BRAF(V600E) = system: BRAF(V600E)
BRAF = system: BRAF
BRK = system: T2, BRK
T2 construct: gene PTK6

BRSK1 = system: BRSK1
BRSK2 = system: BRSK2
BTK = system: BTK
BUB1 = system: BUB1
CAMK1B = system: T3, CAMK1B
T3 construct: gene PNCK

CAMK1D = system: CAMK1D
CAMK1G = system: CAMK1G
CAMK1 = system: CAMK1
CAMK2A = system: CAMK2A
CAMK2B = system: CAMK2B
CAMK2D = system: CAMK2D
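Further: KINOMEscan scanMAX binding as percent activity remaining versus control; lower means stronger binding.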

Structure (SMILES) | Percent Control (BIKE) | Percent Control (BLK) | Percent Control (BMPR1A) | Percent Control (BMPR1B) | Percent Control (BMPR2) | Percent Control (BMX) | Percent Control (BRAF(V600E)) | Percent Control (BRAF) | Percent Control (BRK) | Percent Control (BRSK1) | Percent Control (BRSK2) | Percent Control (BTK) | Percent Control (BUB1) | Percent Control (CAMK1B) | Percent Control (CAMK1D) | Percent Control (CAMK1G) | Percent Control (CAMK1) | Percent Control (CAMK2A) | Percent Control (CAMK2B) | Percent Control (CAMK2D)
CN1CCN(C(=O)c2ccc(NC(=O)Nc3ccc(N(C)c4ccnc(Nc5ccc(CS(C)(=O)=O)cc5)n4)cc3)cc2)CC1.Cl [GW830263A] | 2.4% | 87% | 32% | 1.1% | 56% | 59% | 85% | 89% | 95% | 100% | 100% | 50% | 46% | 85% | 98% | 88% | 100% | 86% | 86% | 69%
CN(C)c1cc2c(Nc3ccc4c(cnn4Cc4ccccc4)c3)ncnc2cn1 [GW282974X] | 86% | 80% | 100% | 91% | 100% | 100% | 99% | 92% | 75% | 92% | 88% | 64% | 63% | 98% | 96% | 91% | 95% | 74% | 62% | 72%
NS(=O)(=O)c1ccc(N/N=C2\C(=O)Nc3ccc(Cl)cc32)cc1 [GW280670X] | 100% | 100% | 100% | 100% | 100% | 100% | 92% | 100% | 100% | 100% | 86% | 100% | 100% | 100% | 100% | 100% | 100% | 100% | 100% | 100%
COc1cc2ncn(-c3cc(O[C@H](C)c4ccccc4Cl)c(C(N)=O)s3)c2cc1OC [GSK237701A] | 1.4% | 68% | 100% | 88% | 72% | 75% | 75% | 100% | 100% | 76% | 47% | 53% | 56% | 87% | 91% | 93% | 86% | 89% | 100% | 82%
Nc1ncnc2occ(-c3ccc(NC(=O)Nc4cc(C(F)(F)F)ccc4F)cc3)c12 [GW770249X] | 100% | 83% | 100% | 100% | 97% | 41% | 7% | 28% | 100% | 100% | 88% | 87% | 98% | 94% | 93% | 94% | 77% | 100% | 100% | 100%
Cl.O=S1CCN(Cc2ccc(-c3ccc4ncnc(Nc5ccc(OCc6ccccc6)c(F)c5)c4c3)o2)CC1 [GW576924A] | 100% | 100% | 100% | 100% | 100% | 100% | 65% | 79% | 100% | 100% | 85% | 100% | 100% | 100% | 100% | 100% | 100% | 100% | 100% | 100%
CCS(=O)(=O)c1ccc(OC)c(Nc2ncc(-c3cccc(OC)c3)o2)c1 [GW580509X] | 100% | 21% | 100% | 45% | 100% | 100% | 78% | 86% | 100% | 100% | 96% | 99% | 95% | 100% | 99% | 100% | 87% | 71% | 80% | 97%
CN(C)CCNC(=O)Nc1ccc(N(C)c2ccnc(Nc3ccc(CS(C)(=O)=O)cc3)n2)cc1.Cl [GW830900A] | 5.1% | 93% | 100% | 52% | 100% | 98% | 100% | 100% | 96% | 90% | 96% | 74% | 55% | 93% | 91% | 100% | 100% | 92% | 84% | 93%
O=C1Nc2ccc(C(=O)c3ccco3)cc2C1=Cc1cc(Cl)c(O)c(Cl)c1 [GW406108X] | 59% | 100% | 100% | 35% | 0% | 81% | 1.2% | 4.4% | 100% | 100% | 100% | 87% | 50% | 100% | 81% | 77% | 63% | 25% | 44% | 55%
Cl.c1ccc(Cc2nc3ccc(Nc4ncnc5ccccc45)cc3[nH]2)cc1 [GR269666A] | 100% | 100% | 100% | 100% | 100% | 100% | 88% | 100% | 100% | 100% | 91% | 100% | 100% | 89% | 100% | 100% | 90% | 93% | 99% | 100%
C[C@@H](Oc1cc(-n2cnc3ccc(OC4CCN(C)CC4)cc32)sc1C(N)=O)c1ccccc1Cl [GSK579289A] | 19% | 94% | 72% | 67% | 78% | 98% | 82% | 95% | 77% | 64% | 56% | 92% | 88% | 100% | 61% | 81% | 55% | 74% | 80% | 52%
COc1cc(/C=N/Nc2ncnc3[nH]ncc23)ccc1O [GW578748X] | 53% | 32% | 100% | 22% | 9.6% | 89% | 26% | 35% | 80% | 100% | 61% | 44% | 23% | 83% | 85% | 100% | 100% | 80% | 100% | 96%
C/C(Nc1ccc(S(N)(=O)=O)cc1)=C1/C(=O)Nc2ccccc21 [GW335962X] | 100% | 100% | 99% | 97% | 84% | 86% | 86% | 100% | 95% | 91% | 81% | 83% | 90% | 79% | 83% | 86% | 52% | 79% | 72% | 100%
COc1cc2ncnc(Nc3ccc4c(cnn4Cc4ccccc4)c3)c2cc1OC.Cl [GW282449A] | 100% | 23% | 92% | 91% | 100% | 100% | 100% | 100% | 75% | 100% | 100% | 40% | 100% | 100% | 100% | 100% | 100% | 100% | 100% | 100%
CCS(=O)(=O)c1ccc(OC)c(Nc2ncc(-c3cccc(F)c3)o2)c1 [GW621970X] | 100% | 16% | 95% | 64% | 100% | 100% | 73% | 91% | 100% | 100% | 89% | 71% | 100% | 100% | 100% | 100% | 100% | 85% | 100% | 100%
COc1cc(C)c(N(C)C(=O)CN(C)C)cc1Nc1nc(Nc2cccc(F)c2C(N)=O)c2cc[nH]c2n1 [GSK2219385] | 77% | 100% | 93% | 95% | 91% | 92% | 82% | 72% | 100% | 100% | 93% | 100% | 90% | 85% | 87% | 95% | 97% | 89% | 93% | 82%
NS(=O)(=O)c1ccc(N/N=C2\C(=O)Nc3ccc(C(=O)NCCc4c[nH]cn4)cc32)cc1 [GW300660X] | 100% | 100% | 100% | 95% | 87% | 100% | 86% | 100% | 100% | 100% | 89% | 100% | 54% | 85% | 100% | 100% | 100% | 100% | 100% | 100%
COC(=O)Nc1nc2ccc(Oc3ccc(NC(=O)Nc4cc(C(F)(F)F)ccc4F)cc3)cc2s1.Cl [GW693917A] | 75% | 61% | 89% | 80% | 99% | 100% | 17% | 30% | 96% | 100% | 93% | 72% | 65% | 75% | 90% | 100% | 88% | 93% | 88% | 98%
CCn1c(-c2nonc2N)nc2c(C#CC(C)(C)O)nc(OCCNC)cc21.Cl [GSK949675] | 75% | 96% | 89% | 89% | 100% | 100% | 100% | 100% | 100% | 100% | 91% | 100% | 71% | 100% | 100% | 100% | 100% | 100% | 100% | 100%
Cl.O=C(Nc1ccc(Oc2ccc3[nH]c(NC(=O)c4ccccc4)nc3c2)cc1)Nc1cc(C(F)(F)F)ccc1F [GW709042A] | 100% | 98% | 98% | 94% | 100% | 94% | 34% | 58% | 100% | 100% | 73% | 93% | 92% | 100% | 97% | 100% | 95% | 100% | 95% | 100%

Source: article PMC7826789 (International Journal of Molecular Sciences, 2021)
